# Methyltransferases = Primary Screen for Target Class Profiling of Small Molecule Inhibitors of Methyltransferases; purified enzyme, MTase-Glo SAH luminescence; active compounds read low; calls only at 40 µM; 25,000 compounds, 3.9% hits; AID 1745853, 2022; call rule not given here
#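 Each enzyme was assayed with SAM and its substrate. SAH formation detected by MTase-Glo luminescence; single-point 40 uM screen[…].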
# Numbers without * were called inactive; i = inactive; + = active, no number; ! = a repeat was not active. Only a selection was taken, and hits are over-represented in it overall. On the % scale 0 is the no-effect control and ±100 the full control effect.
SMILES,Methyltransferases
COc1ccc(CN2C(=O)c3cc(C(C)(C)C)nn3CC2(C)C(=O)NC2CCCCCC2)cc1 (stereo unspecified),i
COc1cc2ncnc(Nc3cc(Br)c(O)c(Br)c3)c2cc1OC,i
Cc1ccccc1CNC(=O)CNC(=O)C1(C)Cn2c(cc3ccccc32)C(=O)N1C (stereo unspecified),i
CC1CCCC(NC(=O)C2(C)Cn3c(nc4ccccc43)C(=O)N2Cc2ccc3c(c2)OCO3)C1C (stereo unspecified),i
CCc1ccccc1NC(=O)CSc1nnc2[nH]c(=O)c(C)nn12,i
CC(C)C1c2cccn2CCN1C(=O)Nc1ccccc1F (stereo unspecified),i
Fc1ccccc1CN1CCCC2(CCN(c3cnccn3)C2)C1 (stereo unspecified),i
CCC(=C(c1ccc(OCCN2CCCC2)cc1)c1ccc(OCCN2CCCC2)cc1)c1ccccc1,+
COc1ccc(OC)c(NS(=O)(=O)c2cc3c(cc2C)n(C)c(=O)n3C)c1,i
Cc1noc2c(Nc3ccc(C(N)=O)cc3)cc(-c3ccsc3)nc12,i
CCOC(=O)[C@@H](N)Cc1ccc(-c2cc(O[C@H](c3ccc(Cl)cc3-n3ccc(C)n3)C(F)(F)F)nc(N)n2)cc1,+
CCc1ccc(/C=C2/SC(=S)NC2=O)cc1,+
CCCN1C(=O)c2cc(C(=O)NCCCN3CCOCC3)nn2CC1(C)C(=O)NC1CCCC1 (stereo unspecified),i
Cn1cccc1CN1C[C@@H](CO)[C@H](c2ccncc2)C1,i
COc1ccc(OC)c(S(=O)(=O)N2CCC3(CC2)CC(CC(=O)N2CCCC2)CCO3)c1 (stereo unspecified),i
N.N.O=C(O)C1(C(=O)O)CCC1.[Pt+2],+
CCCN1CCN(CCCN2C(=O)c3cc4occc4n3CC2(C)C(=O)NC2CCCCC2)CC1 (stereo unspecified),i
C=C1C(=O)O[C@@H]2/C=C(\CO)CC/C=C(/C=O)C[C@H](O)[C@@H]12,+
CC1CCN(S(=O)(=O)c2ccc3c(ccn3CCC(=O)NC3CCCC(C)C3C)c2)CC1 (stereo unspecified),i
CCOC(=O)c1cc2n(n1)CC(C)(C(=O)NCCOC)N(c1cc(C)cc(C)c1)C2=O (stereo unspecified),i
COc1ccc(N(C(=O)Nc2c(C)cccc2C)c2cc(Nc3ccc(N4CCN(C)CC4)cc3)ncn2)c(OC)c1,+
CCc1cc2c(cc3n2CC(C)(C(=O)NC2CCCCCC2)N(CCN2CCCC2)C3=O)s1 (stereo unspecified),i
Cn1c(=O)n(C)c2cc(S(=O)(=O)Nc3ccccc3)c(Cl)cc21,i
Cc1ccc(N2C(=O)c3cc4sccc4n3CC2(C)C(=O)NC2CCC(C)CC2)c(C)c1 (stereo unspecified),i
C=Cc1ccc(O[C@@H]2O[C@H](CO[C@@H]3O[C@@H](C)[C@H](O)[C@@H](O)[C@H]3O)[C@@H](O)[C@H](O)[C@H]2O)cc1,i
SMILES,Methyltransferases
Cc1ccc(Cn2c(=O)c3ccc(C(=O)NC(C)C)cc3n3c(=O)n(Cc4ccccc4)nc23)cc1,i
Clc1ncoc1-c1c[nH]c2ccccc12,i
CCOc1ccc(NC(=O)N2Cc3c(sc4c3CCCC4)-n3cccc3C2c2ccccc2)cc1 (stereo unspecified),i
COc1ccc(CNC(=O)c2cc3n(n2)CC(C)(C(=O)NC2CCCCCC2)N(C)C3=O)cc1OC (stereo unspecified),i
O=C(NCc1ccc2c(c1)OCO2)c1sc(=S)n2c1[nH]c(=O)c1cc3c(cc12)OCO3,i
Cc1ccc(C)c(N2CCN(CCCNC(=O)CCc3nnc4n(C)c(=O)c5ccccc5n34)CC2)c1,i
COc1ccc(CN2C(=O)c3cc4sccc4n3CC2(C)C(=O)NC2CCC(C)CC2)cc1OC (stereo unspecified),+
CCC(C(=O)NCc1ccc(F)cc1)n1ccc2cc(S(=O)(=O)N3CCCCC3)ccc21 (stereo unspecified),i
COc1ccc(OC)c(S(=O)(=O)N2CCc3nc(-c4ccccc4)[nH]c3C2)c1,i
CC1CCC(NC(=O)C2(C)Cn3c(ccc3-c3ccco3)C(=O)N2Cc2cccnc2)CC1 (stereo unspecified),i
CN(C)CCC=C1c2ccccc2CCc2ccccc21,+
CC(C)CCN1C(=O)c2cc3occc3n2CC1(C)C(=O)NC1CCCCC1 (stereo unspecified),i
O=C1NCCN1C1CCN(Cc2cccnc2)CC1,i
O=C(Nc1ccc(F)cc1)c1ccnc2[nH]ccc12,i
CCCCNc1ccc(-c2ccc(CN3CCOCC3)cn2)c(NC2CCC(O)CC2)c1 (stereo unspecified),i
COc1ccc2nc([C@H]3CCN(Cc4cccnc4)C3)[nH]c2c1,i
CNC(=O)c1ccccc1Nc1nc(Nc2ccc(N3CCNCC3)cc2)ncc1Cl,+
C[C@@H](Oc1cc(-n2cnc3ccc(OC4CCN(C)CC4)cc32)sc1C(N)=O)c1ccccc1C(F)(F)F,+
COc1cc2nc(N3CCN(C(=O)COc4c(OC)cccc4C(C)C)CC3)nc(N)c2cc1OC,i
O=C(Cc1ccccc1)OC[C@H]1O[C@H](O[C@H]2O[C@H](CO)[C@@H](O)[C@H](O)[C@H]2O)[C@H](O)[C@@H](O)[C@@H]1O,i
CCc1ccccc1NC(=O)N1CCn2c(C)ccc2C1C(C)C (stereo unspecified),i
CC(C)NC(=O)Cn1nc2n(C(C)C)c(=O)c3ccc(C(=O)NC4CCCCC4)cc3n2c1=O,i
COc1ccc(NC(=O)c2ccc3c(c2)N(C(=O)c2ccc(OC)cc2)CC3)cc1,i
C=Cc1ccc(Cn2nc3n(CCCOC(C)C)c(=O)c4ccccc4n3c2=O)cc1,i
CCOC(=O)c1cnc2ccc(C)cc2c1Nc1cccc(C)c1,i
SMILES,Methyltransferases
CC1CCN(CCCNC(=O)CCc2nnc3n(Cc4ccc(Cl)cc4)c(=O)c4ccccc4n23)CC1,+
Cc1ccc(-c2n[nH]n3c2nc(=O)c2ccc(C(=O)NCCc4ccccc4)cc23)cc1,i
CCC(C)N1C(=O)c2ccc(-c3ccco3)n2CC1(C)C(=O)NC1CCCCCCC1 (stereo unspecified),i
O=C(c1ccccc1Cl)N1CCCC(C(=O)N2CCC(c3ccccc3)CC2)C1 (stereo unspecified),i
CCCn1c(=O)c2ccc(C(=O)NCC(C)C)cc2n2c(=O)n(CC(=O)Nc3ccc(C)cc3)nc12,i
CCc1ccc(-c2cc3n(n2)CC(C)(C(=O)NC2CCCCCC2)N(CCCOC(C)C)C3=O)cc1 (stereo unspecified),i
CC(C)Cn1c(=O)c2cc(F)ccc2n2c(SCC(=O)NCc3ccccc3)nnc12,i
O=C(CSc1nnc2n(Cc3ccccc3)c(=O)c3ccccc3n12)Nc1cccc(Cl)c1,i
CCCn1c(=O)c2ccc(C(=O)NC(C)C)cc2n2c(=O)n(CC(=O)Nc3cccc(Cl)c3)nc12,i
NC(=O)c1cccc2[nH]c(-c3ccc([C@@H]4CCCN4)cc3F)nc12,+

# Screening results as filed in PubChem.
